For the assay, the target named is AMP-activated protein kinase, AMPK (Homo sapiens) (UniProt P54646+O43741+P54619+Q9UGJ0+Q9Y478+Q13131+Q9UGI9). The assay can be described thus: AMP-dependent Kinase enzyme assay. An in vitro enzyme assay that detects ADP turnover that is directly proportional to AMPK activity. This uses naive AMPK that is activated during the assay with MK-8722. The format is functional. The conditions noted are these: 30 µM. More on the design: scale not given: direction of the effect not stated beside the values.
As to `Cc1ccc(C2(O)CCN(C(=O)Cn3cc(C)c(=O)[nH]c3=O)CC2)nc1`, the Percent Effect is 7.31%. Next, `CCOC(=O)C1(O)CCN(C(=O)Nc2cccc(CC)c2)CC1`: -6.62%; `CC1(C)Cc2nc(C(C)(C)C)ncc2C(NC(=O)C2(N)CC2)C1` (stereo not given): -16.9%; `NC(=O)CN(Cc1ncc(-c2ccc(F)cc2)o1)C1CCCC1`: -3.13%. Turning to `CC(Cc1cccc(F)c1)C(=O)NS(=O)(=O)c1ccc(F)cc1` (stereo not given), the Percent Effect is 0.261%. For `CCc1ccc2nc(C)cc(C(=O)N[C@@H]3CNC[C@H]3O)c2c1`, the Percent Effect stood at 0.636%. Consider `Cn1cc(S(=O)(=O)NCc2ccsc2)cn1`, for which the Percent Effect is -0.312%. On to `NC(=O)CN1CCc2c(Br)ccc(F)c2C1`, for which the Percent Effect turned out to be 1.51%. Next, `CC(CN1CCOC1=O)NC(=O)c1ccccc1Oc1ccccc1` (stereo not given): 8.72%; `CCn1c(C2CCN(C(=O)c3ccc4cc[nH]c4c3)CC2)n[nH]c1=O`: -10.8%.

Regarding `Cc1ncsc1C(=O)NCCN1CCCCCC1=O`, the Percent Effect is -13.5%. As to `CCCOC1CCCN(c2ncnc3c2CCN(C(=O)C2CC2)C3)C1` (stereo not given), the Percent Effect was 3.46%.

In the case of `CCc1nnc(C(C)N2CCN(CCC(=O)NC3CC3)CC2)o1` (stereo not given), the Percent Effect came to 8.34%. Then `CN(C)Cc1cn(-c2ccccc2C(=O)NCCC2CCCN2C)cn1` (stereo not given), with -16.8%; and `CC(Oc1cccc(Cl)c1)C(=O)Nc1cnn(CCN(C)C)c1` (stereo not given), with -7.28%.

As for `COCCC(=O)N(CCC#N)c1ccc(C)c(C)c1`, the Percent Effect is -6.74%. As for `Cc1cnc(N2CCN(C)CC2)nc1-c1ccnn1C`, the Percent Effect is -3.23%. Turning to `Cn1cc(CNCCNc2ncc(Cl)cc2Cl)cn1`, the Percent Effect is -10.3%.

Regarding `CC1(C)CC1(C(=O)N1CC(c2cccnc2)C1)c1ccccc1F` (stereo not given), the Percent Effect was -6.17%. Next, `CN1CCCC1CCNC(=O)c1ccccc1-n1cc(CN)cn1` (stereo not given): 11.2%; `COc1cc2c(cc1OC)CN(C(=O)NCC1CCCO1)CC2` (stereo not given): -8.87%; `O=C(CC1CCCC1)NCCS(=O)(=O)N1CCN(c2ccccc2)CC1`: -7.22%. Next, `CNc1nc(C(=O)NCC2CCOc3ccccc3C2)cs1` (stereo not given): 1.74%. Consider `CCC[C@H]1CN(c2cncc(C(=O)N3CCCCC3)n2)C[C@@H]1N(C)C`, for which the Percent Effect worked out at 14.2%. Next, `Cc1ccc(Cl)c(C)c1NC(=O)N1CCCN(Cc2ccccn2)CC1`: 2.6%; `Cc1noc(C)c1CNC(=O)NCCC(=O)N1CCCc2ccccc21`: -2.4%.

With `Cc1ccsc1C(CNC(=O)c1cc(=O)[nH]c(=O)[nH]1)N(C)C` (stereo not given), the Percent Effect came to 3.78%. Next, `Cc1ccc(OCc2occc2C(=O)O)cc1`: 12.4%; `CCc1nc(C)c(C(=O)N[C@@H]2c3ccccc3C[C@@H]2O)o1`: 15.9%; `Cc1nc(C2CCCN2CCOCC2CC2)no1` (stereo not given): -0.854%. Next, `COc1ccc(NC(=O)N2CCOCC(CN(C)C)C2)c(C)c1` (stereo not given): 1.75%. As to `C[C@@H]1CN(c2ccc(Cl)cn2)C[C@]1(C)O`, the Percent Effect is -1.99%.

For the compound `CC(=O)N[C@H]1CCO[C@@H](c2cccc(NC(=O)c3ccc(=O)[nH]n3)c2)C1`, the Percent Effect is 14.1%.

`O=C(C1CC1)N1CCCC(C2=Nc3ccccc3S(=O)(=O)N2)C1` (stereo not given): the Percent Effect came to 24.4%. As for `Cc1cc(=O)n2nc(Oc3ccc(C#N)cc3Cl)sc2n1`, the Percent Effect was -3.6%.

Take `CCC1(CC)CC(=O)N(CC(O)c2ccc(Cl)cc2)C1=O` (stereo not given): the Percent Effect was 7.86%.

As to `NCc1cccc(NC(=O)CCN2CCOCC2)c1`, the Percent Effect is -8.1%.

As to `Cc1cc(C)nc(N2CC[C@H](Oc3ccccc3F)[C@@H](O)CC2)n1`, the Percent Effect worked out at 21.5%. Then `Cc1nn(C)c(C)c1C1COCCN1C(=O)CSC(C)(C)C` (stereo not given), with -7.18%; and `COCCN1CCCC(c2nccnc2-c2cccc(Cl)c2)C1` (stereo not given), with -11.9%.

The record behind these values is ChEMBL document CHEMBL3988442, “University of Dundee, Small-Polar-MMV Screening Library” (2021).
